# Assays:
# [1] = tested on: T1, LZK
# T1 construct: gene MAP3K13
# [2] = tested on: MAK
# [3] = tested on: MET
# [4] = tested on: MAPKAPK2
# [5] = tested on: MARK3
# [6] = tested on: T2, MEK1
# T2 construct: gene MAP2K1
# [7] = tested on: MKNK1
# [8] = tested on: T3, MLCK
# T3 construct: gene MYLK3
# [9] = tested on: T4, MRCKB
# T4 construct: gene CDC42BPB
# [10] = tested on: NLK
# [11] = tested on: MYLK2
# [12] = tested on: MYLK
# [13] = tested on: MYLK4
# [14] = tested on: NEK2
# [15] = tested on: NEK5
# [16] = tested on: T5, NIK
# T5 construct: gene MAP3K14
# [17] = tested on: T6, NIM1
# T6 construct: gene MGC42105
# [18] = tested on: T7, OSR1
# T7 construct: gene OXSR1
# 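Note: kd values determined as follow-up on hits from a single-replicate KINOMEscan panel screen.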
smiles,measurement,setting,value
Fc1cccc(COc2ccc(Nc3ncnc4sc(-c5ccc[nH]5)cc34)cc2Cl)c1 [GW707818],Kd,[1],> 10 µM
O=C(NCCCN1CCCC1=O)c1cnc(NCc2cc(Cl)ccc2Cl)nc1NC1CCNCC1,Kd,[2],> 10 µM
c1ccc(-c2ccc3c(-c4ccnc(Nc5ccc6c(c5)OCCO6)n4)cnn3n2)cc1 [GW818941],Kd,[2],> 10 µM
same,Kd,[3],> 10 µM
Cn1cc(-c2ccc3c(c2)CCN3C(=O)Cc2cccc(C(F)(F)F)c2)c2c(N)ncnc21 [GSK2606414],Kd,[4],> 10 µM
CCn1c(-c2ccncc2)nc2cnccc21 [SB-735216],Kd,[5],> 10 µM
CC(C)(C)OC(=O)NC1CCCN(c2cc(-c3ccc4c(N)n[nH]c4c3)nc(N)n2)C1 (stereo not shown) [GSK2286096],Kd,[6],> 10 µM
C[C@H]1CC[C@@H](C(=O)Nc2ccccc2)CN1c1cc(-c2ccc3c(N)n[nH]c3c2)nc(N)n1 [GSK2283293],Kd,[3],> 10 µM
CSc1ccc(NC2=C(c3ccccc3Cl)C(=O)NC2=O)cc1 [SB-342411],Kd,[7],> 10 µM
Nc1n[nH]c2nnc(-c3ccccc3)cc12 [SB-517389],Kd,[8],> 10 µM
C[C@@H]1CCN(C(=O)CO)C[C@@H]1N(C)c1ncnc2[nH]ccc12,Kd,[9],> 10 µM
same,Kd,[10],> 10 µM
O=C(Nc1n[nH]c2nc(-c3ccco3)c(Br)cc12)c1ccc(CN2CCCC2)cc1.O=C(O)[C@H](O)[C@@H](O)C(=O)O [SB-742352],Kd,[11],0.12 µM
same,Kd,[12],1.3 µM
Nc1nc(-c2cccnc2)c(-c2ccnc3ccccc23)s1 [GW684083],Kd,[13],0.49 µM
CN1c2ccc(-c3ccc(C(=O)NCCO)cc3)cc2-c2[nH]ncc2S1(=O)=O,Kd,[12],0.48 µM
COC(=O)c1c(-c2ccccc2)c2cc(Cl)ccc2c(=O)n1Cc1ccc(S(C)(=O)=O)cc1,Kd,[14],> 10 µM
CNc1nccc(-c2c(-c3ccc(F)cc3)ncn2CCCN2CCOCC2)n1 [SB-222516],Kd,[15],> 10 µM
CS(=O)(=O)CCNCc1ccc(-c2ccc3ncnc(Nc4ccc(OCc5ccccc5)c(Cl)c4)c3c2)o1.Cl [GW574783],Kd,[16],> 10 µM
CC(=O)Nc1n[nH]c2ncc(-c3ccccc3)cc12 [SB-548492],Kd,[17],> 10 µM
CNc1nccc(-c2c(-c3ccc(F)cc3)ncn2C2CCN(C)CC2)n1 [SB-222903],Kd,[10],0.13 µM
CCCc1ccc(S(=O)(=O)NC2CCN(c3ccnc(Nc4ccc(OC)cc4)n3)C2)cc1 (stereo not shown) [GSK1379737],Kd,[18],> 10 µM

# — paper PMC5540273 (PLoS ONE, 2017)
